Data as given in PubChem BioAssay (Tox21).
Inconclusive results are not listed. Entries that show only a call come without a potency. More than one record can exist for a structure, and the calls need not agree. The source made the active and inactive calls. Unless noted, calls come from the whole dose curve; as a rule, active = well fitted curve in the direction sought with a large enough effect in the repeat runs; inconclusive = weak or mixed curves; inactive = no such curve, though single readings can be large; an effect the other way counts as inactive or inconclusive.

Experiments:
[1] = A CellTox Green Cytotoxicity Assay to monitor cytotoxicity in HepG2 cells - 8 hour (AID 1224890); note: nearly all actives have a fitted effect of over 45% in size
Outline: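 First, HepG2 cells (600/well) mixed with reagent were plated; second, after 5 h at 37 C they received compounds via pintool; third, fluorescence was measured at 0 h through 40 h at 8 h intervals.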

[2] = qHTS assay to identify small molecule antagonists of the estrogen receptor alpha (ER-alpha) signaling pathway using the BG1 cell line in the presence of 0.1 nM 17-beta-estradiol - cell viability counter screen (AID 1259241); note: nearly all actives have a fitted effect of over 40% in size
Outline: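 Following 5 days in phenol red-free medium with charcoal-stripped serum, VM7Luc4E2 cells received test compounds alongside 0.1 nM 17beta-estradiol (final) at 37C for 22 hr. Live cells were then quantified via protease-substrate fluorescence.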

[3] = qHTS assay to identify small molecule antagonists of the androgen receptor (AR) signaling pathway using the MDA cell line in the presence of 0.5 nM R1881 - cell viability counter screen (AID 1259242); note: nearly all actives have a fitted effect of over 45% in size
Outline: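 qHTS format. MDA-kb2 (MMTV-luc, AR/GR responsive) + cpd + 0.5 nM R1881 final, 16 hr 37C/0% CO2 → CellTiter-Fluor 30 min → fluorescence intensity.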

[4] = biological target: Estrogen receptor (Homo sapiens) (UniProt P03372); assay: qHTS assay to identify small molecule antagonists of the estrogen receptor alpha (ER-alpha) signaling pathway using the BG1 cell line in the presence of 0.1 nM 17-beta-estradiol (AID 1259244); note: nearly all actives have a fitted effect of over 50% in size; note: potency is the fitted concentration of half-maximal effect
Outline: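 Reporter is a stably transfected luciferase under four estrogen responsive elements in VM7Luc4E2 cells expressing native full-length ER-alpha; inhibition of 0.1 nM (final) 17beta-estradiol-driven signal over 22 h is read by luminescence.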

[5] = qHTS assay to identify small molecule HDAC inhibitors (AID 1259364);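 note: wild-type HCT-116 cells with endogenous class I/II HDAC activity; top concentration of the series differs between compounds; nearly all actives have a fitted effect of over 45% in size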
Outline: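 Quantitative high-throughput format: overnight-seeded HCT-116 cells got compounds for 2 hr at 37C; HDAC-Glo I/II reagent added, 30 min RT, luminescence measured.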

[6] = qHTS assay to identify small molecule HDAC inhibitors - cell viability counter screen (AID 1259365); note: series mostly up to about 92 µM; nearly all actives have a fitted effect of over 50% in size
Outline: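 HCT-116 wild-type, overnight attachment; 2hr drug exposure, 37C; CellTiter-Glo luminescent ATP readout after 30min RT.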

[7] = qHTS assay to identify small molecule agonists of the sonic hedgehog signaling (Shh) pathway - cell viability counter screen (AID 1259366); note: nearly all actives have a fitted effect of over 50% in size
Outline: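 Compounds in DMSO were pin-transferred onto 3T3 Gli1-Luc cells that had settled 4hr; plates then stood 24hr at 37C and 5% CO2. One hour before the end, CellTiter-Fluor was added and fluorescence recorded.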

[8] = qHTS assay to identify small molecule antagonists of the sonic hedgehog signaling (Shh) pathway - cell viability counter screen (AID 1259367); note: nearly all actives have a fitted effect of over 55% in size
Outline: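 Fluorescence read-out (CellTiter-Fluor, 1 hr at 37C) taken after 23 hr compound treatment of 3T3 Gli1-Luc cells stimulated with conditioned medium. Cells were seeded at 2,000 per well and pre-incubated 4 hr.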

[9] = qHTS assay to identify small molecule agonists of the sonic hedgehog signaling (Shh) pathway (AID 1259368; calls by dose curve;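 note: NIH/3T3-derived 3T3Gli1-Luc cells carrying a stable Gli1-driven firefly luciferase reporter; series mostly up to about 92 µM; nearly all actives have a fitted effect of over 15% in size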)
Outline: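 Quantitative high-throughput format using a Gli1-driven firefly luciferase reporter line derived from NIH/3T3 cells. After a 24 hr compound treatment at 37 C and 5% CO2, luminescence reported Gli1 response element activity.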

[10] = qHTS assay to identify small molecule antagonists of the sonic hedgehog signaling (Shh) pathway (AID 1259369; calls by dose curve; note: nearly all actives have a fitted effect of over 45% in size; note: potency is the fitted concentration of half-maximal effect)
Outline: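 Stable Gli1-Luc reporter NIH/3T3 clone; quantitative HTS in stimulated mode with conditioned medium. Luminescence measured after 24hr compound treatment at 37 C.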

[11] = biological target: Estrogen receptor beta (Homo sapiens) (UniProt Q92731); assay: qHTS assay to identify small molecule agonists of the estrogen receptor beta (ER-beta) signaling pathway (AID 1259377; active = well fitted activation curve with a large enough effect in the signal ratio in the repeat runs, not every such curve was filed as active; the % refers to the signal ratio)
Outline: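 qHTS in ER-beta-UAS-bla HEK293T cells: 6 hr settling, then 16 hr compound at 37C, then LiveBLAzer substrate 2 h at RT before fluorescence reading.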

[12] = biological target: Estrogen receptor beta (Homo sapiens) (UniProt Q92731); assay: qHTS assay to identify small molecule antagonists of the estrogen receptor beta (ER-beta) signaling pathway (AID 1259378; active = well fitted inhibition curve with a large enough effect in the signal ratio in the repeat runs, not every such curve was filed as active; the % refers to the signal ratio)
Outline: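 ER-beta-UAS-bla HEK293T cells in 2% charcoal-stripped FBS medium treated with compound plus 1nM final 17-beta-estradiol for 16 hr at 37C. Beta-lactamase reporter read by FRET substrate fluorescence after 2 hours at room temperature.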

[13] = qHTS assay to identify small molecule agonists of the androgen receptor (AR) signaling pathway in the presence of an antagonist - cell viability counter screen (AID 1259379); note: nearly all actives have a fitted effect of over 25% in size; note: potency is the fitted concentration of half-maximal effect
Outline: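 Nilutamide-containing (3.0uM final) MDA-kb2 cultures, 3,000 cells/well, were treated with compounds across 15 concentrations. After 16 hr at 37C with no CO2, cell viability was determined by CellTiter-Fluor fluorescence in the luciferase assay wells.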

[14] = qHTS assay to identify small molecule agonists of the estrogen receptor beta (ER-beta) signaling pathway - cell viability counter screen (AID 1259380); note: nearly all actives have a fitted effect of over 30% in size
Outline: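 Steps: plate ER-beta-UAS-bla HEK293T cells, rest 6 hr; add compounds in DMSO; incubate 16 hr at 37C, 5% CO2; add FRET substrate 2 hr; add CellTiter-Glo, wait 30 min at room temperature; read luminescence.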

[15] = biological target: Estrogen receptor (Homo sapiens) (UniProt P03372); assay: qHTS assay to identify small molecule agonists of the estrogen receptor alpha (ER-alpha) signaling pathway in the presence of an antagonist (AID 1259383; calls by dose curve; note: top concentration of the series differs between compounds; nearly all actives have a fitted effect of over 15% in size)
Outline: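 Readout was ERE-driven luciferase luminescence in VM7Luc4E2 cells, which express full-length ER-alpha endogenously. Compounds were tested at 15 concentrations for 22hr alongside 10.0nM ICI-182,780 (final concentration).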

[16] = qHTS assay to identify small molecule antagonists of the estrogen receptor beta (ER-beta) signaling pathway - cell viability counter screen (AID 1259382); note: series mostly up to about 92 µM; nearly all actives have a fitted effect of over 55% in size
Outline: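 Viability is scored by CellTiter-Glo luminescence (30 min, room temperature) in ER-beta-UAS-bla HEK293T wells already read for reporter fluorescence. Compound exposure lasts 16 hr at 37C alongside 1nM 17-beta-estradiol in charcoal-stripped serum medium.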

[17] = qHTS assay to identify small molecule phospholipidosis (PLD) inducers (AID 1259344; active = well fitted curve in the direction sought with a large enough effect; an effect the other way counts as inactive or inconclusive)
Outline: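 Read-out is LipidTOX Red fluorescence (ex 595/em 615) imaged in HepG2 cells after 24 h compound exposure at 37 C, with Hoechst nuclear counterstain (ex 352/em 461) allowing per-cell normalisation.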

[18] = qHTS assay to identify small molecule agonists or antagonists of the thyroid stimulating hormone receptor (TSHR) signaling pathway - wild type cell line counter screen (AID 1259384; calls by dose curve)
Outline: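 Wild-type Hek293 cells, 800/well, 18 h at 37C, then compound with Ro20-1724 for 30 min RT. cAMP by HTRF (cAMP-d2/anti-cAMP cryptate), 1 h RT, fluorescence read. 15 concentrations, triplicates.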

Chain of Estrogen receptor (Homo sapiens) (P03372 whole entry, looked up): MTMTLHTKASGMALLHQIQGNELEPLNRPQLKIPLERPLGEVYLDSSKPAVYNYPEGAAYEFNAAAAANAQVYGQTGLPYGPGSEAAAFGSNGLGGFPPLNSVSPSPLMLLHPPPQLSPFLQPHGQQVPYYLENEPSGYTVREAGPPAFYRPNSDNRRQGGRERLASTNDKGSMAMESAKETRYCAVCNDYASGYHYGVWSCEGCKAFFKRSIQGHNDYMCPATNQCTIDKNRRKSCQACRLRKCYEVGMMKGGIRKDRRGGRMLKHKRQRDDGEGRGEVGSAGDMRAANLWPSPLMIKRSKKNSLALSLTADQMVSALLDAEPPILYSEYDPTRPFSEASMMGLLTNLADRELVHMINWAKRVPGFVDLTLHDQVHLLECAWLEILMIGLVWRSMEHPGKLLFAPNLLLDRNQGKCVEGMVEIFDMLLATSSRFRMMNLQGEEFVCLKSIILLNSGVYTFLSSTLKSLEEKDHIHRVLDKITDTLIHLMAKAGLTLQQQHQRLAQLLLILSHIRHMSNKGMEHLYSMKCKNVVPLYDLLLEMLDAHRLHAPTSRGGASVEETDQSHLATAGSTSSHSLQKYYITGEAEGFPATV
Chain of Estrogen receptor beta (Homo sapiens) (Q92731 whole entry, looked up): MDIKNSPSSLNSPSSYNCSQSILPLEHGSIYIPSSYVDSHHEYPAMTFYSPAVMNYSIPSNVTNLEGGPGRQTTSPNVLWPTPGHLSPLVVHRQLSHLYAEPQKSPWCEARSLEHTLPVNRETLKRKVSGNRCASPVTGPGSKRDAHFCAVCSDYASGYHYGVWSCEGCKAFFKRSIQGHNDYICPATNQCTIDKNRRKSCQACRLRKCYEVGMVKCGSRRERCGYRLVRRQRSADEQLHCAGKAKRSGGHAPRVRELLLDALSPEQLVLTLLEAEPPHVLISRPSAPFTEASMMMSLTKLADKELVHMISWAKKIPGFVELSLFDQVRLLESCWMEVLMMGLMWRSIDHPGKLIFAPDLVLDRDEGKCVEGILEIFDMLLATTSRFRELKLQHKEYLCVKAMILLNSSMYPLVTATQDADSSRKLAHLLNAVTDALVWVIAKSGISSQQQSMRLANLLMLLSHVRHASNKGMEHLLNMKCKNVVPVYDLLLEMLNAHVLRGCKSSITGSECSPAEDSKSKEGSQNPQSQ

Compound	Potency [1]	outcome [2]	outcome [3]	Potency [4]	Potency [5]	outcome [6]	Potency [7]	Potency [8]	outcome [9]	Potency [10]	Potency [11]	outcome [12]	Potency [13]	Potency [14]	outcome [15]	outcome [16]	Potency [17]	outcome [18]
Nc1cccc(Cl)c1	inactive	inactive	inactive	inactive	inactive	inactive	inactive	inactive	inactive	inactive	inactive	inactive	inactive	inactive	inactive	–	–	–
Cc1cccc(N)c1C	inactive	inactive	inactive	inactive	inactive	inactive	inactive	inactive	–	inactive	inactive	inactive	inactive	inactive	inactive	inactive	–	–
O=P1(NCCCl)OCCCN1CCCl (centres undefined)	inactive	inactive	inactive	–	inactive	inactive	inactive	inactive	inactive	inactive	–	–	inactive	inactive	–	–	inactive	–
Cc1cccc(N)c1	inactive	inactive	inactive	inactive	inactive	inactive	inactive	inactive	inactive	inactive	–	–	inactive	inactive	inactive	inactive	–	–
O=[N+]([O-])c1ccc(Cl)c(Cl)c1	inactive	inactive	inactive	inactive	inactive	inactive	inactive	inactive	–	inactive	–	–	inactive	inactive	inactive	inactive	–	–
CNC(=O)O/N=C/C(C)(C)SC	inactive	inactive	inactive	inactive	inactive	inactive	inactive	inactive	inactive	inactive	–	–	inactive	inactive	inactive	inactive	–	–
CN1C(=O)CCS(=O)(=O)C1c1ccc(Cl)cc1 (centres undefined)	inactive	inactive	inactive	–	inactive	inactive	inactive	inactive	–	inactive	inactive	inactive	inactive	inactive	–	inactive	inactive	inactive
N#CN=C(N)N	inactive	inactive	inactive	inactive	inactive	inactive	inactive	inactive	–	inactive	inactive	inactive	inactive	inactive	inactive	–	–	–
Oc1ccc(Cl)cc1	inactive	inactive	inactive	–	inactive	inactive	inactive	inactive	inactive	inactive	–	–	inactive	inactive	–	–	inactive	inactive
CN(C)CCC#N	inactive	inactive	inactive	inactive	inactive	inactive	inactive	inactive	–	inactive	inactive	inactive	inactive	inactive	inactive	inactive	–	–
OCc1ccco1	inactive	inactive	inactive	inactive	inactive	inactive	inactive	inactive	inactive	inactive	inactive	inactive	inactive	inactive	inactive	inactive	–	inactive
Nc1ncc([N+](=O)[O-])s1	inactive	inactive	inactive	inactive	inactive	inactive	inactive	inactive	–	inactive	inactive	inactive	inactive	inactive	inactive	–	–	–
CN(C)C(=O)Cl	inactive	inactive	inactive	inactive	inactive	inactive	inactive	inactive	inactive	inactive	–	–	inactive	inactive	inactive	–	–	–
ClC(Cl)c1ccccc1	inactive	inactive	inactive	inactive	inactive	inactive	inactive	inactive	inactive	inactive	–	–	inactive	inactive	inactive	–	–	–
OCC(O)CCl (centres undefined)	inactive	inactive	inactive	inactive	inactive	inactive	inactive	inactive	–	inactive	–	–	inactive	inactive	inactive	inactive	–	–
C=C(C)C(=O)OCC(CC)CCCC (centres undefined)	inactive	inactive	inactive	22.1 µM (active) and inactive	inactive	inactive	inactive	inactive	–	inactive	inactive	inactive	55.5 µM (active) and inactive	inactive	inactive	–	–	–
NNc1ccccc1	inactive	inactive	inactive	–	inactive	inactive	inactive	inactive	–	inactive	inactive	inactive	inactive	inactive	–	inactive	inactive	inactive
COP(=S)(OC)SCN1C(=O)c2ccccc2C1=O	inactive	inactive	inactive	–	inactive	inactive	inactive	inactive	inactive	54.5 µM (active)	inactive	inactive	inactive	inactive	–	–	inactive	inactive
O=C(O)C1C(C(=O)O)C2(Cl)C(Cl)=C(Cl)C1(Cl)C2(Cl)Cl (centres undefined)	inactive	inactive	inactive	inactive	inactive	inactive	inactive	inactive	–	inactive	inactive	inactive	inactive	inactive	inactive	–	–	inactive
CCCCC(CC)C(=O)Cl (centres undefined)	inactive	inactive	inactive	inactive	inactive	inactive	inactive	inactive	inactive	inactive	inactive	inactive	inactive	inactive	inactive	–	–	–
